Test results taken from PubChem BioAssay (NCI).
About 83,000 compounds went through this panel and 20% of them were active in at least one assay; those are over-represented in the sample as a whole.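 Note: values are percent growth. 100 is the growth of untreated cells, values between 100 and 0 indicate rising inhibition; between -100 and 0 indicates cell death.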 A number with no mark means an inactive call. Activity calls are given as the source filed them. Rule for the calls: active = growth percent below 10; inactive = the rest.

Tests used:
Assay in all cases: NCI-60 one-dose screen, 48 h (100 = growth as untreated, 0 = no growth, -100 = all killed)
Conditions in all cases: 10 µM
NCI-H23 lung = system: NCI-H23 lung
NCI-H322M lung = system: NCI-H322M lung
HOP-62 NSCLC = system: HOP-62 NSCLC
NCI-H460 lung = system: NCI-H460 lung
HOP-92 NSCLC = system: HOP-92 NSCLC
NCI-H522 lung = system: NCI-H522 lung
A549/ATCC NSCLC = system: A549/ATCC NSCLC
786-0 renal = system: 786-0 renal
COLO 205 colon = system: COLO 205 colon
DU-145 prostate = system: DU-145 prostate
K-562 leukemia = system: K-562 leukemia
MALME-3M melanoma = system: MALME-3M melanoma
MDA-MB-231 breast = system: MDA-MB-231 breast
RXF 393 renal = system: RXF 393 renal
SF-268 CNS = system: SF-268 CNS
SF-295 CNS = system: SF-295 CNS
SF-539 CNS = system: SF-539 CNS
UACC-257 melanoma = system: UACC-257 melanoma
M14 melanoma = system: M14 melanoma

SMILES	growth (NCI-H23 lung)	growth (NCI-H322M lung)	growth (HOP-62 NSCLC) [%]	growth (NCI-H460 lung)	growth (HOP-92 NSCLC)	growth (NCI-H522 lung)	growth (A549/ATCC NSCLC)	growth (786-0 renal)	growth (COLO 205 colon)	growth (DU-145 prostate)	growth (K-562 leukemia)	growth (MALME-3M melanoma)	growth (MDA-MB-231 breast)	growth (RXF 393 renal)	growth (SF-268 CNS)	growth (SF-295 CNS)	growth (SF-539 CNS)	growth (UACC-257 melanoma)	growth (M14 melanoma)
COc1ccc(-c2cn[nH]c2-c2cc(OC)c(OC)c(OC)c2)cc1	27.8%	26.4%	45.2	3.25% (active)	-5.63% (active)	-17.9% (active)	21.2%	-4.65% (active)	-68% (active)	4.46% (active)	6.36% (active)	76.4%	8.75% (active)	14.8%	19.7%	6.26% (active)	-32% (active)	49.2%	3.85% (active)
Cc1cccc2c(Nc3ccc(NS(C)(=O)=O)cc3)c3ccc([N+](=O)[O-])cc3nc12	-17.6% (active)	36.4%	14	-34.6% (active)	-16.7% (active)	-68.3% (active)	1.51% (active)	5.57% (active)		-15.3% (active)	1.15% (active)	-22% (active)	61.4%	-31.9% (active)	12.5%	-15.2% (active)	16.8%	-16.3% (active)	16.7%
COc1cc2c3c(cccc3c1)C(=O)N(CCN1CCCC1)C2=O	32.5%	13.6%	25.7	-22% (active)	-8.44% (active)	-11% (active)	6.08% (active)	36.1%	4.92% (active)	15.1%	4.01% (active)	-21.7% (active)	29.1%	10.9%	28.2%	40.2%	30.1%	-10.4% (active)	25.7%
Cc1ccc2nc3[nH]c(=O)[nH]c(=O)c3c(N)c2c1	91.9%	73.3%	84.3	81.2%	76%	83.9%	89%	78.7%	91.2%	77.2%	96.2%		95.8%	77.7%	88.5%	90.9%	92.3%	88.9%	96%
C[C@H](NC(=O)[C@@H]1CSSC[C@@H](NC(=O)Cc2nc3ccccc3cc2O)C(=O)NCC(=O)N1C)c1ccccc1	106%	105%	90.2	94.2%	116%	88.3%	90.5%	114%	89.7%	83.3%	43.9%	125%	70.8%	122%	86.6%	104%	79.3%	85.4%	64.8%
COc1ccc(N2CCN(c3nc(-c4ccccc4)c(C#N)c(=O)[nH]3)CC2)cc1	98.7%	94.6%	91.8	103%	92.4%	92.7%	104%	103%	102%	107%	87.6%	80.8%	106%	105%	108%	102%	99.6%	109%	96.8%
C[C@]12CC[C@H]3[C@@H](CCC4=CC(=O)CC[C@@]43C)[C@@H]1CC[C@@H]2c1csc(N)n1	36.2%	110%	70.2	42.4%	65.4%	63.1%	60.7%	68.1%	25.6%	78.2%	26%		66.8%	76.8%	89.6%	50.3%	81%	49.6%	61%
CC(=O)CS(C)(=O)=O	102%	113%	106	114%	98.5%	93.7%	96.7%	106%	106%	106%	102%		108%	111%	104%	115%	109%	96.4%	108%
COc1ccc(-c2[nH]ncc2-c2cc(OC)c(OC)c(OC)c2)cc1	24.9%	21.8%	35.6	4.05% (active)	-10.4% (active)	-36.8% (active)	18%	3.72% (active)	-72.4% (active)	-23.9% (active)	6.11% (active)	57.2%	4.38% (active)	0.469% (active)	16%	-1.07% (active)	-28.1% (active)	42.6%	4.51% (active)
COc1ccc2nc(-c3ccccc3)cc(C(C)=O)c2c1	89.8%	84.7%	78.3	99.1%	71.5%	80.9%	100%	95.8%	110%	107%	84.1%	86.5%	89.5%	102%	96.1%	96.3%	86.1%	99.9%	95.3%
Cc1ccc2c3c(cccc13)-c1ccccc1C2=O	86.5%	92.4%	93.6	96.2%	108%	67.1%	81.8%	99.4%	93.9%	101%	108%	110%	95.5%	105%	95.7%	95.1%	97.2%	101%	98.6%
Cc1ccccc1[P+](Cc1ccccc1)(c1ccccc1)c1ccccc1	9.83% (active)	42.3%	32.3	17.5%	-21.8% (active)	-15.8% (active)	19.7%	43.7%	-56% (active)	41%	7.69% (active)	-1.44% (active)	40.7%	64.6%	33.9%	11%	35.4%	-26.7% (active)	15.1%
O=C(O)c1cc(C(F)(F)F)cc(C(F)(F)F)c1	101%	102%	103	107%	121%	102%	101%	93.7%	113%	116%	95.2%		104%	105%	106%	102%	105%	101%	91.1%
c1ccc(OCCC[P+](c2ccccc2)(c2ccccc2)c2ccccc2)cc1	1.67% (active)	20.4%		12.5%	-31.3% (active)	-7.37% (active)	25.6%	23.1%	-35.6% (active)	21.4%	1.76% (active)	16.5%	11.9%	31.6%	18%	-30.7% (active)	13.6%	-10.9% (active)	14.1%
Cc1nc2cc(-n3c(-c4ccc(F)cc4)nc4ccccc4c3=O)ccc2n1Cc1ccccc1	42.1%	38.2%		-38.9% (active)	-15.6% (active)	44.5%	-25.4% (active)	7.98% (active)	4.23% (active)	20.8%	8.27% (active)	-45.1% (active)	-25.5% (active)	-31.3% (active)	8.04% (active)	47.1%	-72.6% (active)	-18% (active)	3.21% (active)
COCCNCC(O)Cn1c2ccc(Cl)cc2c2cc(Cl)ccc21 (configuration not stated)	-36.8% (active)	-20.1% (active)	17	5.55% (active)	135%	-62.8% (active)	-10.2% (active)	21.9%	-67.9% (active)	7.48% (active)	-17.1% (active)	-86.3% (active)	-33.1% (active)	3.52% (active)	7.96% (active)	-6.61% (active)	-85% (active)	-81% (active)	-87.4% (active)
